Screening data (PubChem BioAssay)
In the library only some 9.4% were active in any assay of this set; here they are far more common.
FLuc counter = inhibits or activates purified firefly luciferase, miR-21 counter-screen | P08659 | purified FLuc, Km substrates, luminescence inhibition | Potency, µM (series often up to 57.5 µM), for inactives: at the highest dose activity change, negative = inhibition, usual class: inhibitors | 360,000 compounds, 6.9% hits;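 also: plate controls were vehicle for no effect and reference inhibitor for full effect; nearly all actives have a fitted effect of over 55% in size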
Target sequence (P08659 whole entry, looked up): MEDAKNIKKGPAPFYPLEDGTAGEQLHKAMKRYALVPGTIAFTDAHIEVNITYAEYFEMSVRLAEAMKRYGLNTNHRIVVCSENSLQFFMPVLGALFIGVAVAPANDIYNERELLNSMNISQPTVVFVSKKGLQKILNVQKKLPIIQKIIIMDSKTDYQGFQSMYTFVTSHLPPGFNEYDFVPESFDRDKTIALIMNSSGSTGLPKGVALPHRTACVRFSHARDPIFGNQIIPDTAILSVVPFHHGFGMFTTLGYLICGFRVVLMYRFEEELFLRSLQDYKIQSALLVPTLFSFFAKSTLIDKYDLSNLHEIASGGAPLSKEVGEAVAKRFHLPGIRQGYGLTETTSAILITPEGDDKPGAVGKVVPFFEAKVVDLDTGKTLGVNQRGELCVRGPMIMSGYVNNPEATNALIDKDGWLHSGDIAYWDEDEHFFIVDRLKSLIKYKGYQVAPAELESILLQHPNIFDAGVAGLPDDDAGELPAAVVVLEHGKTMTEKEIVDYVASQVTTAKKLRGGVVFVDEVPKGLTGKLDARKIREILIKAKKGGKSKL
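Biochemical qHTS of compounds, final roughly 60 µM downward over six points, against 10 nM purified firefly luciferase using Km concentrations of substrates (10 uM D-luciferin, 10 uM ATP) in Tris acetate pH 7.5 buffer; luminescence output.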
ELG1 genotox = inducers of genotoxicity in HEK293T ELG1-luciferase cells; 330,000 compounds, 1.3% hits; Potency, µM (titrated, usually from 46 µM), for inactives: at the top dose activity change, positive = activation, usual class: activators; AID 504466; HEK293T ELG1-luciferase reporter, luminescence, 16 h; also: % of control where 0% means no effect; nearly all actives have a fitted effect of over 60% in size
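Genotoxic stress is detected as increased luminescence from luciferase-tagged ELG1 in HEK293T cells, measured with ONE-Glo after a 16 hr treatment at 37 °C.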
ELG1 repair inh = blocks ELG1-dependent DNA repair in HEK293T cells; HEK293T ELG1-luciferase reporter, luminescence, 16 h; DNA damage induced by 5-fluorouridine; Potency, µM (doses to about 46.1 µM), without a hit: at the top dose activity change, negative = inhibition, actives largely listed as inhibitors; 330,000 compounds, 2.3% hits; AID 504467; also: % is scaled to controls: 0 for no effect and ±100 for the full control effect; nearly all actives have a fitted effect of over 55% in size
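Step one: seed 2,000 cells per well. Step two: pin-transfer compound or DMSO alongside 5-fluorouridine. Step three: incubate 16 hr, 37 °C, 5% CO2. Step four: add ONE-Glo, wait 30 min, read luminescence.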
NPC1 prom act = activators of NPC1 promoter; Huh7 NPC1 promoter luciferase reporter, 24 h; Potency, µM (highest dose often 9.22 µM), inactives show top-dose activation, most hits filed as activators; 320,000 compounds, 2.4% hits; AID 485313; also: % of control where 0% means no effect; nearly all actives have a fitted effect of over 60% in size
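Cells: Huh7 expressing luciferase under the NPC1 promoter, 1500/well. Seeded 2 h, compound added, incubated 24 h at 37 °C. Luciferase reagent, 10 min ambient, then luminescence.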
Rab9 promoter act = activators of Rab9 promoter | Huh7 Rab9 promoter-luciferase reporter, luminescence, 24 h | Potency, µM (highest dose often 9.22 µM), for inactives: at the highest dose activation, negative = inhibition, most hits filed as activators | 320,000 compounds, 2.8% hits; also: % of control where 0% means no effect; nearly all actives have a fitted effect of over 60% in size
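Promoter activation is measured as luciferase luminescence in Huh7 cells stably transfected with a Rab9 promoter–luciferase construct, following 24 h compound exposure at 37 °C and 10 min reagent incubation at ambient temperature.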
SMN2 splice up = increases expression of the SMN2 splice variant. Potency, µM (highest dose often 46.1 µM), without a hit: top-dose activity change, positive = activation, actives largely listed as activators. AID 1458. 210,000 compounds, 2.8% hits. HEK293 SMN2-luciferase splicing reporter, luminescence, 30-36 h; also: % of control where 0% means no effect; nearly all actives have a fitted effect of over 55% in size
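HEK293 cells carry an SMN2 […]–luciferase reporter in which exon 7 inclusion puts luciferase in frame. Cells were plated 10-12 h before compound addition, then incubated 30-36 h at 37C. ONE-Glo luminescence was read; sodium butyrate at 4.5 mM final served as control.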
Numbers without * were called inactive; ? = inconclusive; . = no result given; [ ] = remark or other dose. Calls follow the shape of the dose curve; as a rule, active = well fitted curve in the direction sought with a large enough effect; inconclusive = small, poorly fitted or top-dose-only effect, or another doubt; inactive = no such curve, though single readings can be large; an effect the other way counts as inactive or inconclusive. Potency is read from the fitted curve at half-maximal effect.

SMILES	FLuc counter	ELG1 genotox	ELG1 repair inh	NPC1 prom act	Rab9 promoter act	SMN2 splice up
Cc1ccc(N2C(=O)c3n[nH]c(C)c3C2c2ccco2)cc1 (stereo not drawn)	8.5µM*	?	?	?	23%	?
COc1ccc(/C=C/c2nc3ccccc3n2C)cc1	0.13µM*	?	?	?	?	0.32µM*
Cc1oncc1-c1cn2ccccc2n1	0%	9%	?	1%	-1%	7%
Cc1ccc(CNC(=O)CN2C(=O)CCn3nc(-c4ccccc4)cc32)cc1	-17%	.	.	.	.	.
O=C1C2C3c4ccccc4C(c4ccccc43)C2c2nc3ccccc3n21 (stereo not drawn)	2%	-3%	16µM*	-2%	-1%	-26%
Fc1ccc(Nc2ncnc3c2nc2n3CCCCC2)c(F)c1	21µM*	.	.	.	.	.
O=C(CCNC(=O)c1ccccc1)NCc1ccccc1F	2.7µM*	11%	?	10%	19%	.
O=C(N/N=C\c1cccc(Cl)c1)c1ccc(Cn2cccn2)o1	12µM*	1%	3%	-3%	-2%	3%
CN(C)c1ccc(C#Cc2ccc3cc(CCO)oc(=O)c3c2)cc1	1.3µM*	17%	?	4µM*	?	.
Cc1ccc(S(=O)(=O)/N=C(\CN2CCOCC2)N2CCCC2)cc1	4%	0%	0%	0%	4%	-6%
COc1ccc(OC)c(NC(=O)c2c(NCc3ccc(C)o3)sc3c2CCC(C)C3)c1 (stereo not drawn)	-9%	.	.	.	.	.
C/C(=N\Nc1ccccn1)c1ccc2c(c1)OCO2	21µM*	?	?	?	3.2µM*	.
COc1ccc(C2CC(=O)N(Cc3ccccc3)c3c2c(C)nn3-c2nc(C)cc(C)n2)c(OC)c1 (stereo not drawn)	-3%	.	.	.	.	.
O=C(Nc1nc(-c2nc3ccccc3s2)cs1)C1CC1	3µM*	2.6µM*	?	1.4µM*	0.71µM*	7.1µM*
COc1ccc(N(CC(=O)NCCSc2ccccc2)S(=O)(=O)c2ccccc2)c(OC)c1	.	-10%	21µM*	.	.	.
CCOC(=O)c1ccc(-c2ccc(C=O)o2)cc1	24µM*	?	?	?	?	.
C/C(=N/N=C(/C)c1cccs1)c1cccs1	4.8µM*	?	?	?	?	.
CCOC(=O)c1ccc(NC(=O)c2ccc3c(c2)C(=O)N(CC2CCCO2)C3=O)cc1 (stereo not drawn)	-11%	-8%	1%	1%	-2%	.
COc1ccc(CCCc2nc3ccccc3[nH]2)cc1	?	-4%	5%	-2%	-3%	.
Cc1cc(C)cc(OCC(=O)Nc2cccc(-c3nc4ccccc4[nH]3)c2)c1	11µM*	.	.	.	.	17%
O=C(c1cccs1)c1coc2ccc(O)c(CN3CCOCC3)c12	1%	0%	-27%	-3%	4%	7%
CCCC(=O)Nc1ccc(C(=O)COC(=O)C2CC2C)cc1 (stereo not drawn)	1.7µM*	16%	?	2µM*	1.4µM*	.
O=C(Nc1ccccc1F)c1ccc(C(=O)c2ccccc2)cc1	11µM*	?	?	2.8µM*	3.5µM*	.
CCS(=O)(=O)c1ccc(O)c(NC(=O)/C=C/c2ccc(Cl)cc2)c1	?	-4%	?	0%	-2%	.
CC(C)Cn1c(=S)[nH]c2ccccc2c1=O	-8%	1%	5%	3%	-5%	-15%
CCOc1ccc(N2CC(NC(=O)C(=O)c3c[nH]c4ccccc34)CC2=O)cc1 (stereo not drawn)	-5%	.	.	.	.	.
COc1ccc2c(c1)C(=O)[C@@H](OC(=O)NCc1ccco1)[C@H](c1ccc(OC)c(Br)c1)O2	.	.	.	.	.	-6%
COc1ccc(C(=O)Oc2ccc3oc(=O)sc3c2)cc1	11µM*	?	?	-2%	10%	1%
